About 83,000 compounds went through this panel and 20% of them were active in at least one assay; those are over-represented in the sample as a whole.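 Interpretation: 100, growth as untreated; towards 0, rising growth inhibition; 0, no net growth; 0 to -100, cell death. Compounds scoring below 10 were considered active.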 A number with no mark means an inactive call. Active and inactive are the calls of the source.

In one experiment the test system is SK-MEL-2 melanoma. Put plainly: NCI-60 one-dose screen, 48 h (100 = growth as untreated, 0 = no growth, -100 = all killed). Conditions: 10 µM unless noted.
For `C=CCN(/C=C/CN(CC=C)CC=C)CC=C`, the growth is 115%. Still for that read-out and setting: then `COc1ccc(-c2nnc3c4[nH]cnc4ncn23)c(OC)c1`, with 29.9%; and `Cc1ccc(S(=O)(=O)NCCN2c3nc4ccccc4cc3Sc3cc4ccccc4nc32)cc1`, with 44.2%. The same measure, in the same setting: then `COc1cnc2c(c1)C(=O)c1c-2n(CCCN2CCC(O)CC2)c(=O)c2cc(F)ccc12`, with 3.49% (active); and `NS(=O)(=O)c1ccc(N2CC(c3nc4ccccc4[nH]3)CC2=O)cc1` (stereo not given), with 102%; and `COc1cnc2c(c1)C(=O)c1c-2n(CCCN2CCCC2)c(=O)c2cc(F)ccc12`, with 23.1%.

`COc1ccc(-n2cnc3cc(C(=O)N4CCCCC4)ccc32)cc1`: the growth is 111%. With `C1CCC(C(CC2CCCCN2)C2CCCCC2)CC1` (stereo not given), the growth was 64.2%. Still for that read-out and setting: in the case of `O=C1NC(=O)/C(=C\c2ccco2)S1` it was 105%; in that of `COc1ccc2nc(-c3ccc(Cl)cc3)cc(-c3nnc(SCC(=O)Nc4ccc(C(C)=O)cc4)n3-c3ccccc3)c2c1`, 91.5%. `Nc1ncnc2c1CN(Cc1ccccc1)CC2`: the growth was 103%. Still for that read-out and setting: then `COC(=O)[C@H](CCCCNC(=O)OCc1ccccc1)NC(=O)[C@@H](NC(=O)Nc1cc(C(F)(F)F)cc(C(F)(F)F)c1)C(C)C`, with -77.3% [100 µM] (active). Still for that read-out and setting: in the case of `O=CN1N=C(c2ccc(Nc3ccnc4cc(Cl)ccc34)cc2)CC1c1ccc(Cl)cc1` (stereo not given) it was 52.1%. Regarding `COc1cccc(-c2nc3cc(NC(=O)c4ccc(Cl)c(C#N)c4)ccc3o2)c1`, the growth was 63.8%.

The subject of a further experiment is EKVX NSCLC. The experiment is described as above. As to conditions: 10 µM unless noted.
In the case of `FC(F)(F)c1cc(-c2nnc3n2N=C(N2CCCC2)CS3)cc(C(F)(F)F)c1`, the growth was 80.6%.

As to `Clc1ccc(C2=NN(c3ccc(Cl)cc3)C(c3cccc(Nc4ccnc5cc(Cl)ccc45)c3)C2)cc1` (stereo not given), the growth was 74.3%. On the same count and under the same terms, in the case of `O=C(CNC(=O)c1cccc2ccccc12)Nc1ccccc1Oc1cccc(O)c1` it was 47.2% [5 µM]. On the same count and under the same terms, then `COc1ccc2c(=O)c(OC)c(-c3cc(OC)c(OC)c(OC)c3)oc2c1`, with 109%; and `O=C(/C=C/c1c(-c2ccccc2)[nH]c2ccccc12)S(=O)(=O)c1ccccc1`, with 64.3%; and `O=C(Nc1nc2c(C(F)(F)F)cccc2s1)c1cc(Cl)ccc1O`, with 11.1%. Same read-out and setting: in the case of `CCN(CC)CCOCC[C@H]1CC[C@H]2[C@@H]3[C@H](C)Cc4cc(OS(N)(=O)=O)ccc4[C@H]3CC[C@]12C` it was -23.4% (active). For `COc1cc(-c2n[nH]nc2-c2ccccn2)cc(OC)c1OC`, the growth was 94.6%. `COc1cc(C2=NN(C=O)C(c3cccc(Nc4ccnc5cc(Cl)ccc45)c3)C2)cc(OC)c1OC` (stereo not given): the growth is 79.3%. On the same count and under the same terms, in the case of `Cc1sc2nc(NCc3ccccc3)[nH]c(=O)c2c1C` it was 70.3%.

Turning to `CC(=O)N1N=C(c2ccc(Nc3nc(NCCO)nc(NCCO)n3)cc2)CC1c1ccc(Cl)cc1` (stereo not given), the growth was 91.9%. The same measure, in the same setting: in the case of `COc1ccc(N2CCN(CC(=O)N3CCN(c4nnc(-c5ccc(Cl)cc5)c(-c5ccc(Cl)cc5)n4)CC3)CC2)cc1` it was 53.4%. Same read-out and setting: in the case of `Cc1cc2c(cc1C)[n+](Cc1ccc3ccccc3c1)cn2Cc1ccc2ccccc2c1` it was -64.3% (active); in that of `COc1ccc(Oc2ccccc2NC(=O)CNC(=O)c2cccc3ccccc23)cc1`, 46.3% [5 µM]; in that of `COc1cccc(N2CCN(CC(=O)N3CCN(c4nnc(-c5ccc(Cl)cc5)c(-c5ccc(Cl)cc5)n4)CC3)CC2)c1`, 57%.

`CC(=O)N1N=C(c2ccc3c(c2)OCO3)CC1c1c(C)nn(-c2ccccc2)c1N(C)Cc1ccccc1` (stereo not given): the growth is 72.9%. Still for that read-out and setting: then `COc1ccc(C(=O)/C=C/c2cccc(Nc3ccnc4cc(Cl)ccc34)c2)cc1`, with 50.9%.

For `COc1cc(C2CC(C3C(=O)N(C)C(=O)N(C)C3=O)=NN2c2cc(Cl)cc(Cl)c2)cc(OC)c1OC` (stereo not given), the growth was 93.8%. On the same count and under the same terms, then `O=C(CNC(=O)c1cccc2ccccc12)Nc1ccccc1Cc1ccccc1`, with 54.9% [5 µM]. In the case of `CCCCc1n(Cc2ccc3ccccc3c2)cc[n+]1Cc1ccc2ccccc2c1`, the growth was 14.4%. Same read-out and setting: in the case of `COc1cc(C2CC(C3C(=O)N(C)C(=O)N(C)C3=O)=NN2C=O)cc(OC)c1OC` (stereo not given) it was 100%.

For `CCOC(=O)c1sc(NC(=O)COc2cccc(/C=C3\Cc4ccc(Cl)cc4C3=O)c2)nc1C`, the growth was 107%. Take `CCN(CC)c1ccc(C(=C2C=CC(=[N+](CC)Cc3cccc(S(=O)(=O)O)c3)C=C2)c2ccc(N(CC)Cc3cccc(S(=O)(=O)O)c3)cc2)cc1`: the growth is 33.2%. The same measure, in the same setting: in the case of `O=C(CNC(=O)c1cccc2ccccc12)Nc1ccccc1Oc1ccc(O)cc1` it was 52.4% [5 µM]; in that of `COc1cc(C(=O)/C=C/c2cccc(Nc3ccnc4cc(Cl)ccc34)c2)cc(OC)c1OC`, 16.8%; in that of `CN1C(=O)C(C2=NN(C=O)C(c3ccc(F)cc3)C2)C(=O)N(C)C1=O` (stereo not given), 101%.
